This is an account of results in PubChem BioAssay (Tox21).

Molecules are shown by their SMILES. Activity calls are given as the source filed them. Calls follow the shape of the full dose curve.
% is scaled to controls: 0 for no effect and ±100 for the full control effect.

In this assay the target is Acetylcholinesterase (Homo sapiens) (UniProt P22303). As to the kind of experiment: Acetylcholinesterase (AChE) small molecule antagonists: enzyme-based qHTS assay with human liver microsomes (AID 1347399). Also: nearly all actives have a fitted effect of over 60% in size. As to conditions: Potency: qHTS inhibition; outcome: qHTS inhibition; series mostly up to 115 µM; activity change, negative = inhibition: at the top concentration. An excerpt: National Center for Advancing Translational Sciences [NCATS]
Acetylcholinesterase (Homo sapiens), sequence (P22303 whole entry, looked up): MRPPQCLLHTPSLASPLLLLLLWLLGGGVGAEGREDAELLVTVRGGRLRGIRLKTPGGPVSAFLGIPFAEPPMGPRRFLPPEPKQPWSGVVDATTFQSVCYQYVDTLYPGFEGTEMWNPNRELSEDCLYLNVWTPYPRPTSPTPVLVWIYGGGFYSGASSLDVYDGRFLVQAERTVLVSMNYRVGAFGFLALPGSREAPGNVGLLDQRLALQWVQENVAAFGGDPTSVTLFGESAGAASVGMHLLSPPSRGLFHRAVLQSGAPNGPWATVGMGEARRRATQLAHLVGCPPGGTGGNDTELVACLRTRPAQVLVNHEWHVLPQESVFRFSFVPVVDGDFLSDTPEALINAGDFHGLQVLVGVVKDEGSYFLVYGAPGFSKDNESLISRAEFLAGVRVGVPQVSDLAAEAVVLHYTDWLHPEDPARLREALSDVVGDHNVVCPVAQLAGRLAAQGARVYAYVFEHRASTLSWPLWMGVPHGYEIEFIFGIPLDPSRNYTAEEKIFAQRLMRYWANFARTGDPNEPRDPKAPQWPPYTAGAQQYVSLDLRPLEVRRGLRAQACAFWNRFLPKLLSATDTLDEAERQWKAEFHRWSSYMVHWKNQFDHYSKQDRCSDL
Division of Preclinical Innovation [DPI]
U.S. Environmental Protection Agency [EPA]
National Institutes of Environmental Health Sciences [NIEHS]
National Toxicology Program [NTP]
U.S. Food and Drug Administration [FDA]
Acetylcholinesterase (AChE) is the primary cholinesterase in the body that hydrolyzes a key neurotransmitter, acetylcholine. Inhibition of AChE activity can lead to neurotoxicity. The known inhibitors include organophosphorous pesticides (OP), chemical warfare agents, drugs, and various phytochemicals. Some compounds like OP compounds may need metabolic activation to be active AChE inhibitors. The cytochrome P450 (CYP) superfamily in the human microsomes is responsible for the metabolism of various endogenous and exogenous compounds.
An enzyme-based assay with the recombinant human AChE, human liver microsomes and Amplite Colormetric acetylcholinesterase assay kit (AAT Bioquest, Sunnyvale, CA) was used to evaluate compounds in the Tox21 10K library that need metabolic activation for AChE inhibition. The assay uses 5, 5-dithiobis-(2-nitrobenzoic acid) (DTNB) to quantify the thiocholine produced from the hydrolysis of acetylthiocholine by AChE.
Tox21 Assay Protocol Summary:
For the enzyme-based AChE assay with microsomes addition, a mixture of human AChE (50 mU/mL) and human liver microsomes (0.25 mg/mL, final concentration) in 3 uL/well was dispensed into black, clear-bottom 1536-well plates using a Multidrop Combi dispenser (Thermo Scientific, MA). Then, 23 nL of compound or DMSO (vehicle control) was transferred into the assay plates by a Pintool Station (Wako Automation, CA). Following compound addition, 1 uL of NADPH (0.25 mg/mL, final concentration) was transferred to the assay plate by a Flying Reagent Dispenser (Beckman Coulter, CA). The plates were incubated for 30 min at 37 C and 5% CO2, followed by the addition of 4 uL of colorimetric detection cocktail solution (DTNB, acetylthiocholine) into each well using a Flying Reagent Dispenser (Beckman Coulter, CA) and then 10 min incubation at room temperature.
A general note: In qHTS, concentration-response curves come from the screen itself.
On to `Nc1nnc(-c2ccc([N+](=O)[O-])o2)o1`, for which the “activity change, negative = inhibition” value was 12.5% (inactive).
The same measure, in the same setting: as for `O=C(O)c1ccc(O)c(O)c1`, the figure is 0% (inactive); as for `Cc1ccc(N)cc1[N+](=O)[O-]`, -0.341% (inactive); as for `NC(N)=N/N=C/c1c(Cl)cccc1Cl`, -0.0587% [at 53 µM] (inactive).
Still for that read-out and setting: to `O=c1c2ccccc2nnn1CCl` belongs 0.0223% (inactive); to `OCC(CO)N[C@H]1C[C@](O)(CO)[C@@H](O)[C@H](O)[C@H]1O`, 0.362% [at 53 µM] (inactive); to `CCc1ccc(O)c(OC)c1`, 1.45% (inactive).
Still for that read-out and setting: to `CC1CCN(CCCC(=O)c2ccc(F)cc2)CC1` belongs 0.139% [at 53 µM] (inactive); to `O=C(CS(=O)Cc1ccco1)NC/C=C\COc1cc(CN2CCCCC2)ccn1` (stereo not given), -1.62% [at 53 µM] (inactive); to `S=C(SSSSSSC(=S)N1CCCCC1)N1CCCCC1`, -2.6% [at 23.6 µM] (inactive).
`CN1CCCC1`: the “activity change, negative = inhibition” value was -1.07% (inactive).
Same read-out and setting: to `COc1ccc(S(=O)(=O)N2c3ccc(Cl)cc3[C@@](O)(c3ccccc3Cl)[C@H]2C(=O)N2CCC[C@@H]2C(N)=O)cc1OC` belongs 1% [at 53 µM] (inactive); to `C=CC/C=C/C/C=C/C/C=C/C`, 12.1% (inactive); to `CC(C)C(O)C(C)(C)CO` (stereo not given), -2.84% (inactive).
Take `O=C(CC(=O)C(F)(F)F)c1ccccc1`: the “activity change, negative = inhibition” value was -2.25% (inactive).
On the same count and under the same terms, to `COc1cc(C(C)C)c2c(c1)S(=O)(=O)N(COc1cc(=O)n3cccc(OCCN4CCCCC4)c3n1)C2=O` belongs -1.08% [at 23.6 µM] (inactive).
Same read-out and setting: as for `NCCCN1CCOCC1`, the figure is 0.764% (inactive).
On the same count and under the same terms, to `O=C1OC(=O)c2cc([N+](=O)[O-])ccc21` belongs 1.43% (inactive); to `CCCC(=O)OC(=O)CCC`, 0.0036% (inactive).
Consider `O=CC1CC1`, for which the “activity change, negative = inhibition” value is 1.7% (inactive).
With `CCOc1ccccc1O[C@H](c1ccccc1)[C@H]1CNCCO1`, the outcome was inactive.
`CCCCCC(=O)CC`: the “activity change, negative = inhibition” value is 0.437% (inactive).
As to `Cc1ccc(N(CCO)CCO)cc1`, the “activity change, negative = inhibition” value was -1.03% (inactive).
The same measure, in the same setting: as for `CO[Si](CCCCl)(OC)OC`, the figure is 3.76% (inactive); as for `CC1(C)CC(O)CC(C)(C)N1[O]`, -4.5% (inactive).
Still for that read-out and setting: to `CCCCc1ccc2nc(NC(=O)OC)[nH]c2c1` belongs -0.0927% [at 53 µM] (inactive); to `O=C(c1ccccc1)C1CCC1`, -2.7% (inactive); to `COc1ccc(OC)c(OC)c1`, 0.115% (inactive).
On the same count and under the same terms, as for `CC(C)c1ccccc1`, the figure is -6.15% (inactive).
On to `Cc1ccccc1N1C(=O)c2cc(S(N)(=O)=O)c(Cl)cc2NC1C` (stereo not given), for which the “activity change, negative = inhibition” value is -0.334% [at 53 µM] (inactive).
With `CCN(CC)c1ccc2c(-c3ccc(S(=O)(=O)O)cc3S(=O)(=O)[O-])c3ccc(=[N+](CC)CC)cc-3oc2c1`, the “activity change, negative = inhibition” value was 11.6% (inactive).
The same measure, in the same setting: to `O=C(O)/C=C(\CC(=O)O)C(=O)O` belongs 0.294% [at 53 µM] (inactive); to `CC(=O)C(C)=O`, 0.823% (inactive).
Still for that read-out and setting: to `CC(C)(c1cc(Br)c(OCCO)c(Br)c1)c1cc(Br)c(OCCO)c(Br)c1` belongs -0.478% (inactive).
On the same count and under the same terms, as for `Oc1ccc(Cl)cc1C1CCCC1`, the figure is 0.138% (inactive).
For the molecule `O=c1[nH][nH]c(=O)c2cc([N+](=O)[O-])ccc12`, the “activity change, negative = inhibition” value is 3.91% (inactive).
Same read-out and setting: as for `N#CCc1ccccc1[N+](=O)[O-]`, the figure is -3.24% (inactive).
Still for that read-out and setting: to `O=S1(=O)CCCC1` belongs 0% (inactive); to `CC(C)OC(=O)c1ccccc1C(=O)OC(C)C`, -3.99% (inactive).
On the same count and under the same terms, to `CCN(CC)CCOc1ccccc1C(=O)CCc1ccccc1` belongs -0.452% [at 53 µM] (inactive).
